# From PubChem BioAssay (NCATS)
# Results filed as inconclusive are left out. Entries that show only a call come without a potency. Unmarked numbers belong to inactive results. Calls of active or inactive are those of the source. Calls follow the shape of the dose curve; as a rule, active = well fitted curve in the direction sought with a large enough effect; inconclusive = small, poorly fitted or top-dose-only effect, or another doubt; inactive = no such curve, though single readings can be large; an effect the other way counts as inactive or inconclusive.
# Tests used:
# PA-1 = assay: Primary qHTS to identify gynecologic anti-cancer compounds using libraries of approved drugs and bioactive compounds (AID 1345084); details: Gynecologic cancer cell panel viability, ATPlite luminescence, 48 h; series mostly up to 57.5 µM; also: nearly all actives have a fitted effect of over 55% in size
# Method in brief: (§1)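 In this quantitative HTS, cell killing is estimated from loss of ATP-dependent luciferase light. Cells see five compound concentrations over a 48 h exposure.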
# SKOV3 = assay: as above; details: Gynecologic cancer cell panel viability, ATPlite luminescence, 48 h; series mostly up to 57.5 µM
# Method in brief: as §1
# Tov-21-G = assay: as above; details: Gynecologic cancer cell panel viability, ATPlite luminescence, 48 h; series mostly up to 57.5 µM
# Method in brief: as §1
# Tov112D = assay: as above; details: Gynecologic cancer cell panel viability, ATPlite luminescence, 48 h; series mostly up to 57.5 µM
# Method in brief: as §1
# [1] = qHTS assay to identify inhibitors of the type 1 interferon - major histocompatibility complex class I in skeletal muscle: Counter screen cell viability and HiBit confirmation (AID 1347412); details: iHSKM muscle cells + IFN-b, HiBiT or CellTiter-Glo, 24 h; also: nearly all actives have a fitted effect of over 60% in size
# Method in brief: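 Luminescence read-out: Nano-Glo HiBiT lytic signal from C-terminally HiBiT-tagged HLA-B in CRISPR-edited human myoblasts, plus CellTiter Glo ATP as viability counter screen. IFN-beta 4.0 ng/ml; 24 hrs treatment at 37 C, 5% CO2.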
# Potency is read from the fitted curve at half-maximal effect.
structure (smiles),measurement,setting,value
C=C1C(=O)O[C@@H]2[C@H]1CCC(C)=C(CCC(=O)O)[C@@]2(C)O,Potency,PA-1,inactive
same,Potency,SKOV3,inactive
same,Potency,Tov-21-G,inactive
same,Potency,Tov112D,inactive
Cc1cc(-c2nc3cc(F)ccc3s2)ccc1NC(=O)[C@@H](N)CCCCN,Potency,PA-1,10 µM (active)
same,Potency,SKOV3,11.2 µM (active)
same,Potency,Tov-21-G,14.1 µM (active)
same,Potency,Tov112D,15.8 µM (active)
same,Potency,[1]; Viability,22.2 µM (active)
C[C@H](CN(C)C)Oc1nc(Nc2cc3cccc(Cl)c3cn2)cnc1C#N,Potency,PA-1,inactive
same,Potency,SKOV3,12.6 µM (active)
same,Potency,Tov112D,inactive
C=C1C(=O)OC2/C=C(\C)CC/C=C(\C=O)C(OC)C(OC(=O)C(C)CC)C12 (stereo not given),Potency,PA-1,inactive
same,Potency,SKOV3,inactive
same,Potency,Tov112D,inactive
C=C(C)C1=C[C@@]2(C)C(=CC1=O)CC[C@@H](O)[C@@H]2C,Potency,PA-1,inactive
same,Potency,SKOV3,inactive
same,Potency,Tov-21-G,inactive
same,Potency,Tov112D,inactive
C=C1C(=O)O[C@@H]2C[C@@]3(C)C[C@@H](O)C[C@H](C)C3=C[C@H]12,Potency,PA-1,inactive
same,Potency,SKOV3,inactive
same,Potency,Tov112D,inactive
COc1cc(N2CCC(N)CC2)ccc1Nc1ncc(Cl)c(-c2c[nH]c3ccccc23)n1,Potency,PA-1,15.8 µM (active)
same,Potency,SKOV3,5.01 µM (active)
same,Potency,Tov-21-G,8.91 µM (active)
same,Potency,[1]; HiBiT,5.57 µM (active)
Cn1ncc2cc(-c3cnc(N)c(Cl)c3N3CCC4(CCNC4=O)CC3)ccc21,Potency,PA-1,inactive
same,Potency,SKOV3,inactive
same,Potency,Tov-21-G,inactive
same,Potency,Tov112D,inactive
same,"activity change, negative = inhibition","[1]; Viability, at 45.9 µM (top of the series)",5.32%
CCOc1cc(C(C)(C)C)ccc1C1=N[C@@](C)(c2ccc(Cl)cc2)[C@@](C)(c2ccc(Cl)cc2)N1C(=O)N1CCN(CC(=O)N2CCOCC2)CC1,Potency,PA-1,10 µM (active)
same,Potency,SKOV3,inactive
same,Potency,Tov112D,inactive
COC(C)(C)CCn1nc(Nc2c(C)cccc2C)c2cnc(Nc3ccc(OCCN4CCCC4)c(F)c3)nc21,Potency,PA-1,2.82 µM (active)
same,Potency,SKOV3,15.8 µM (active)
same,Potency,Tov-21-G,1.78 µM (active)
same,Potency,Tov112D,inactive
same,Potency,[1]; HiBiT,15.7 µM (active)
C=CCCN1CCC2(CC1)CN(C(=O)c1c(F)cccc1F)c1ccc(Cl)cc12,Potency,PA-1,inactive
same,Potency,SKOV3,inactive
same,Potency,Tov-21-G,inactive
same,Potency,Tov112D,inactive
CC[C@H](C)/C=C(C)/C=C/C1=CC2=CC(=O)[C@]3(C)OC(=O)[C@@H](C(C)=O)[C@@H]3C2=CO1,Potency,PA-1,inactive
same,Potency,SKOV3,inactive
same,Potency,Tov112D,inactive
O=C(NCCCNC(=O)c1ccc[nH]c1=O)c1cc(-c2ccccc2)on1,Potency,PA-1,8.91 µM (active)
same,Potency,SKOV3,inactive
same,Potency,Tov112D,inactive
COc1ccc(CNCc2cccc3ccccc23)cc1,Potency,PA-1,inactive
same,Potency,SKOV3,inactive
same,Potency,Tov-21-G,inactive
same,Potency,Tov112D,inactive
CC(C)S(=O)(=O)c1ccc2nccc(Nc3ccc4scnc4c3)c2c1,Potency,PA-1,inactive
same,Potency,SKOV3,12.6 µM (active)
same,Potency,Tov112D,inactive
C=C1C(=O)O[C@@H]2C[C@H](C)[C@@H]3CC(=O)[C@H](O)[C@@]3(C)C[C@H]12,Potency,PA-1,25.1 µM (active)
same,Potency,SKOV3,inactive
same,Potency,Tov112D,inactive
C=C1C(=O)O[C@@H]2/C=C(/C)[C@@H](OC(C)=O)C/C=C(\C)C[C@@H](OC(=O)/C(=C/CO)CO)[C@@H]12,Potency,PA-1,inactive
same,Potency,SKOV3,inactive
same,Potency,Tov112D,inactive
O=C(c1ccccc1)c1c(O)cc(O)cc1O[C@@H]1O[C@H](CO)[C@@H](O)[C@H](O)[C@H]1O,Potency,PA-1,11.2 µM (active)
same,Potency,SKOV3,inactive
same,Potency,Tov112D,11.2 µM (active)
C=C1C(=O)O[C@@H]2[C@H]1CC(=O)[C@H](C)[C@@](O)(C(=O)/C=C/C)[C@H]2OC(=O)C(C)CC (stereo not given in full),Potency,PA-1,11.2 µM (active)
same,Potency,Tov-21-G,12.6 µM (active)
CCCC(Nc1nc(-c2ccc(NC(=O)NCC)c(OC)c2)ncc1C)c1cccnc1 (stereo not given),Potency,PA-1,0.251 µM (active)
same,Potency,Tov-21-G,0.316 µM (active)
same,Potency,Tov112D,0.158 µM (active)
N#CC(CCCN1CCC(O)(c2ccc(Cl)cc2)CC1)(c1ccccc1)c1ccccc1,Potency,PA-1,inactive
same,Potency,Tov-21-G,inactive
C=C1CC(=O)C2OC2(C)CC2OC(=O)C(=C)C2C(O)C1OC(=O)/C(C)=C\C (stereo not given),Potency,PA-1,inactive
same,Potency,SKOV3,inactive
same,Potency,Tov112D,inactive
CC[C@@H](C)Nc1cc(C(=O)NC2CC3CCC(C2)N3c2ccc(C(=O)C3CC3)cn2)c(C)cc1C(N)=O (stereo not given in full),Potency,PA-1,0.355 µM (active)
same,Potency,Tov-21-G,0.398 µM (active)
C/C1=C\[C@@H](C)C[C@@H](C)[C@@H](Cc2cnco2)OC(=O)/C(C)=C/[C@@H](C)C[C@@H](C)[C@@H](Cc2cnco2)OC1=O,Potency,PA-1,inactive
same,Potency,Tov-21-G,inactive
CC[C@@H](C)Nc1cc(C(=O)NC2CC3CC[C@@H](C2)N3c2ccc(C(=O)C3CC3)cn2)c(C)cc1C(N)=O (stereo not given in full),Potency,PA-1,0.316 µM (active)
same,Potency,Tov-21-G,0.398 µM (active)
Nc1nc(NC2CC2)cc(-c2cccc(Cl)c2Cl)n1,Potency,PA-1,28.2 µM (active)
same,Potency,SKOV3,14.1 µM (active)
same,Potency,Tov112D,12.6 µM (active)
CCOC(=O)CCNc1cc(N2CCc3ccccc3CC2)nc(-c2cccnc2)n1,Potency,PA-1,inactive
same,Potency,Tov-21-G,inactive
same,Potency,Tov112D,inactive
Cc1c[nH]c2ncnc(N3CCC(CN)(C(=O)Nc4cccc(OC(=O)N(C)C)c4)CC3)c12,Potency,PA-1,inactive
same,Potency,SKOV3,22.4 µM (active)
same,Potency,Tov112D,inactive
